CCT modulator: High-Throughput Screening for Modulators of Cytosolic Chaperonin Activity | 0.3% of 360,000 active | AID 651819, 2012 | activity change, % (no concentration beside the values), hits read low | purified chaperonin ATPase assay, HTRF ADP detection, 30 min; in the data active means activity change below about -30%; further: on the % scale 0 is the no-effect control and ±100 the full control effect
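ATPase activity: ADP formed was measured by HTRF Transcreener (665/615 nm ratio) after 30 min at 37 deg C with 10 uM ATP. Compounds screened at one 76 uM concentration against 40 or 20 nM TRiC in Tris pH 7.4/KCl/MgCl2/DTT buffer.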
Nrf2 activator: qHTS of Nrf2 Activators; AREc32 ARE-luciferase reporter (MCF7-derived line), luminescence, 24 h; Potency, µM (doses to about 46.1 µM), for the others: at the highest dose activation, most hits filed as activators; 0.31% of 410,000 active; AID 624171, 2012; further: potency means the concentration at half of the fitted maximal effect; % of control where 0% means no effect; nearly all actives have a fitted effect of over 65% in size
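Cells of the AREc32 ARE-luciferase line are plated in OPTI-MEM containing 5% FBS and left overnight at 37 deg C. Compounds are pinned in, incubation continues 24 hr, and firefly luciferase signal is then measured.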
Nrf2 inh: Nrf2 qHTS screen for inhibitors; A549 ARE-Fluc reporter, luciferase luminescence, 18-24 h; Potency, µM (doses to about 46 µM), inactives show top-dose activity change, negative = inhibition, hits mostly inhibitors; 2.1% of 360,000 active; further: potency means the concentration at half of the fitted maximal effect; on the % scale 0 is the no-effect control and ±100 the full control effect; nearly all actives have a fitted effect of over 60% in size
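A549 ARE_Fluc cells, 5000/well, 5% FBS OPTI-MEM; compounds in dose-response, 18-24 h at 37 °C/5% CO2; CellTiter-Fluor viability read (Ex 405/Em 525), then BugLite luciferase luminescence = Nrf2 activity.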
TCR activator: Activators of T cell receptors: qHTS campaign. Potency, µM (top dose mostly 9.22 µM), for the others: top-dose activation of IL-2 secretion, actives largely listed as activators. primary human leukocytes, anti-CD3, IL-2 HTRF, 48 h. 330,000 tested, under 10 active; further: % of control where 0% means no effect
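TCR engagement came from a-CD3 beads alone, with compounds added to primary human leukocytes for 48 hr. Secreted IL-2 bridged europium cryptate- and d2-labelled anti-IL-2 antibodies, giving FRET emission at 665nm after 320nm excitation.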
A-T KAP1 phos: qHTS Assay for Identifying a Potential Treatment of Ataxia-Telangiectasia. F2112 A-T fibroblasts, KAP-1 phosphorylation AlphaLISA; neocarzinostatin DNA damage 30 min before lysis. AID 485349, 2010. 0.19% of 320,000 active. Potency, µM (highest dose often 57.5 µM), without a hit: at the top dose activation, actives largely listed as activators; further: potency means the concentration at half of the fitted maximal effect; % of control where 0% means no effect; nearly all actives have a fitted effect of over 45% in size
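ATM-like activity read as KAP-1 phosphorylation via AlphaLISA donor/acceptor antibody pairs after lysis and 6 hr at 25C. Cells were ATM-null patient fibroblasts (F2112, hTERT), dosed 60 min, then exposed to the DSB inducer NCS for 30 min.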
A549 tox: Nrf2 qHTS screen for inhibitors: counterscreen for cytotoxicity | 0.16% of 390,000 active | A549 ARE-Fluc cells, CellTiter-Fluor viability, 18-24 h | Potency, µM (top dose mostly 46 µM), for inactives: top-dose activity change, negative = cytotoxicity, hits mostly inhibitors | AID 504648, 2011; further: potency means the concentration at half of the fitted maximal effect; on the % scale 0 is the no-effect control and ±100 the full control effect
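A549 ARE_Fluc cells in 5% FBS OPTI-MEM were exposed to compounds in concentration-response for 18-24 h at 37 deg C. Viability was read by CellTiter-Fluor fluorescence (Ex 405/Em 525) after 30 min, before the luciferase read.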
* marks the source's active call; other numbers are inactive results; ? = inconclusive; . = no result given; [ ] = remark or other dose. In the library only some 2.6% were active in any assay of this set; here they are far more common. Unless noted, the call rests on the fitted dose curve; in most records, active means well fitted curve in the direction sought with a large enough effect; inconclusive means small, poorly fitted or top-dose-only effect, or another doubt; inactive means no such curve, though single readings can be large; an effect the other way counts as inactive or inconclusive.

SMILES	CCT modulator	Nrf2 activator	Nrf2 inh	TCR activator	A-T KAP1 phos	A549 tox
COc1cccc(-c2nc(CS(=O)(=O)CC(=O)NC3CCCC3)c(C)o2)c1	-3.0	-2.1%	20.6µM*	1.6%	-9.2%	-11.6%
Cc1ccc(CNC(=O)CSc2nc3n[nH]c(C)c3c(=N)n2-c2cccc(C)c2)cc1	-1.2	2.7%	14.6µM*	-2.4%	.	?
Cc1nnc2n(-c3ccccc3)c(=O)c3c4c(sc3n12)COC(C(C)C)C4 (stereo not given)	-1.6	-0.2%	-6.9%	0.4%	-1.6%	7.1%
O=C(O)CCC(=O)N1N=C(c2c(-c3ccccc3)c3cc(Cl)ccc3[nH]c2=O)CC1c1ccco1 (stereo not given)	-2.3	-0.8%	13.6%	-3.7%[46.1 µM]	4.6%	-6.7%
C=C(C)c1cccc(C(C)(C)NC(=O)Nc2cc(C)ccn2)c1	-2.2	2.9%	14.6µM*	3.4%[46.1 µM]	-2.4%	?
CCOCCCN(Cc1ccco1)C(=O)c1cc2c(s1)-c1c(C)cccc1OC2	.	4.9%	?	.	.	9.0%
O=C(CSc1ccc2ccccc2c1)N1CCN(c2ccc(O)cc2)CC1	0.3	12.9%	-25.2%	-5.0%	25.1µM*	-1.7%
Cc1ncc(N=Nc2ccccc2)c(-c2ccccc2)n1	0.2	3.98µM*	-2.4%	-3.2%	5.1%	-1.1%
COc1cc(NC(=O)Nc2cccc([N+](=O)[O-])c2)cc(OC)c1	-52.9*	3.3%	-5.3%	4.6%	1.5%	-1.5%
CCOC(=O)c1sc2nc(C)cc(C)c2c1N	-1.1	10.1%	-2.5%	-10.5%	?	5.3%
COc1cc(Br)cc(/C=N/NC(=O)Cc2ccc(C(F)(F)F)cc2[N+](=O)[O-])c1O	-1.0	-1.6%	16.4µM*	3.3%[46.1 µM]	-2.7%	?
CCCc1cc(F)c(S(=O)(=O)N2CCN(S(=O)(=O)c3ccc4c(c3)OCCO4)CC2)cc1F	.	.	12.6%	.	.	1.3%
COc1ccc(C(=O)Nc2cccc(S(=O)(=O)N3CCCC3)c2)cc1S(=O)(=O)N1CCOCC1	-2.8	0.0%	-17.6%	-0.9%	11.3%	-7.3%
CC1(C)CC(=O)C(C2C3=C(CC(C)(C)CC3=O)Oc3ccccc32)C(=O)C1 (stereo not given)	-2.1	0.4%	4.6%	-4.5%	19.2%	?
NC(=O)c1cc([N+](=O)[O-])ccc1NCc1ccc(N)cc1	-1.2	-2.2%	9.2µM*	8.9%	10.3%	?
CCOC(=O)c1sc2nc(C)nc(NCc3ccc(Cl)cc3)c2c1C	0.6	5.3%	18.4µM*	-8.0%	4.0%	-16.9%
COc1cccc(NC(=O)COc2ccc(C(=S)N3CCN(C)CC3)cc2OC)c1	1.4	0.4%	13µM*	1.8%	-6.4%	-4.4%
Cc1ccc(-c2n[nH]c3c2C(c2cccs2)N(c2ccc(Cl)cc2)C3=O)cc1 (stereo not given)	.	-2.3%	-87.9%	.	.	?
COc1ccccc1Nc1sc(C(=O)c2ccc3c(c2)OCO3)c(N)c1S(=O)(=O)c1ccccc1	.	-0.2%	.	.	.	-13.0%
COC(=O)c1ccc(NC(=O)CN(Cc2ccc(Cl)cc2)S(C)(=O)=O)cc1	-2.3	4.9%	-111.4%	1.2%	-0.7%	?
CCOC(=O)N1CCC(NC(=O)c2ccc3c(c2)N(Cc2ccc(F)cc2)CCS3)CC1	-0.7	-0.5%	25.9µM*	3.8%	4.9%	-12.8%
CCN(CC)C(=O)c1nn(-c2ccc(OC)cc2)c(=O)c2c(N)scc12	.	.	-6.7%	.	.	-5.1%
CCN(C(=O)CN1C(=O)NC2(CCc3ccccc32)C1=O)C1CCS(=O)(=O)C1 (stereo not given)	-33.6*	3.3%	7.7%	.	1.7%	0.7%
O=c1c2cc3c(cc2nc2sc(Nc4ccccc4)nn12)OCO3	.	3.5%	12.3%[9.27 µM]	.	.	2.5%

Assay outcomes deposited in PubChem BioAssay by National Center for Advancing Translational Sciences (NCATS).
